PubChem BioAssay AID1347041 (National Center for Advancing Translational Sciences (NCATS), 2019)
About 740 (0.15%) of roughly 480,000 compounds were called active. This excerpt belongs to a sample that is enriched for actives. Unmarked numbers belong to inactive results. Rule as the data show it: active = activity change below about -30%; inconclusive = mostly about -25% to -30%; inactive = weaker than that.

Molecular target: L-lactate dehydrogenase A chain (Homo sapiens) (UniProt P00338)
Experiment: qHTS assay for inhibitors of human lactate dehydrogenase;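 also: values are at about 110 or 230 µM; plate controls were DMSO wells for no effect and wells without enzyme for full effect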
Settings: purified LDHA, NADH/diaphorase-resazurin fluorescence; hits give low values
Source text: LDH is a key glycolytic enzyme that catalyzes the final step in the glycolytic pathway, reducing pyruvate to lactate and regenerating NAD+ equivalents necessary for continued glycolysis. LDHA has been linked to the carcinogenesis and malignancy in numerous forms of cancers and many other diseases. Consequently, both pharma and academia have invested in significant research efforts to identify small molecule therapeutics. Such attempts have been stalled or abandoned due to limited success in discovering potent and drug-like inhibitors that can be utilized to validate LDHA in vivo as a drug target, a necessary step toward advancing such a molecule towards the clinic Towards this goal we designed and performed a quantitative high-throughput screening (qHTS) campaign to discover novel compounds that are potent inhibitors of LDHA enzyme activity and cancer cell line growth.
The assay was optimized to 1536-well plates. Briefly, 3 µL of human lactate dehydrogenase 5 (#A38558H, Meridian Life Science, Inc., Memphis, TN) in LDH assay buffer (200 mM Tris HCl pH 7.4, 100 microM EDTA and 0.01% Tween-20) was added to a black solid bottom 1536-well assay plate (Greiner Bio-One) using a BioRAPTR FRD dispenser (Beckman Coulter, Brea, CA). A 1536-well pintool dispenser outfitted with 20 nL pins (Wako Automation, San Diego, CA) was used to transfer 23 nL of DMSO-solubilized compound (both library and vehicle controls) to each 1536-well assay plate. Following compound transfer, 1 µL of substrate solution containing NADH and sodium pyruvate (Sigma-Aldrich, St. Louis, MO) in LDH assay buffer was dispensed via BioRAPTR FRD to initiate the reaction. Final concentrations in the 4 microL reaction volume were 2 nM LDHA enzyme, 0.06 mM NADH and 0.2 mM sodium pyruvate. Following a 5 minute incubation period at room temperature, 1 µL of detection reagent (C. kluyveri diaphorase (Sigma-Aldrich) and resazurin sodium salt (Sigma-Aldrich) in LDH assay buffer) was added to a total volume of 5 µL. Final concentrations of detection reagents were 0.133 mg/mL diaphorase and 37 µM resazurin. Plates were immediately transferred to a ViewLux microplate imager (PerkinElmer, Waltham, MA), and any resulting resorufin fluorescence was measured (ex540, em590 nm) at 0 and 20 minutes. Fluorescence was normalized using enzyme-free and DMSO-treated control wells on each plate.

Row | SMILES | activity change
1 | ClCc1cccnc1 | -7.12%
2 | COC(=O)C(O)(c1ccc(N(C)C(=O)O/N=C(/C)Cl)cc1)C(F)(F)F (stereo not given) | 1.08%
3 | Cc1nc(CN2CCNCC2)cs1 | 0.726%
4 | Cc1c(-c2ccc(Br)cc2)c(=O)oc2ccc(OC(=O)N(C)C)cc12 | 8.34%
5 | C=CCN1C(=O)NC(=O)/C(=C/c2ccc(OCC(=O)Nc3ccc(C)cc3)cc2)C1=O | -1.94%
6 | Cc1ccc(C2(O)CC(C)N(C)CC2C)c(C)c1 (stereo not given) | 1.58%
7 | COc1ccccc1N=C1SCCCN1C | -34.1% (active)
8 | CCN1CCN(C(=O)COc2ccc3c(=O)c(Oc4ccccc4)c(C)oc3c2)CC1 | -13.1%
9 | CCOC(=O)C1=C(N)OC(C)=C(C(=O)OC(C)C)C12C(=O)Nc1ccc(Br)cc12 (stereo not given) | 12.9%
10 | Cc1[nH]nc2c1C(c1ccc(C(=O)O)cc1)SCC(=O)N2 (stereo not given) | 4.1%
11 | N/C(=N\N=C\c1ccco1)N[N+](=O)[O-] | 6.01%
12 | C[N+]12CN3CN(CN(C3)C1)C2 | -52.1% (active)
13 | O=C(O)COc1ccccc1/C=C1\C(=O)NC(=O)N(CCC2=CCCCC2)C1=O | -34.5% (active)
14 | COc1cc(-c2c(C#N)c(N)nc3c2c(=O)nc2sccn23)ccc1OCc1ccccc1C | 6.76%
15 | O=C(COc1ccc2c(=O)c(-c3ccccc3)coc2c1)N1CCN(CCO)CC1 | 3.12%
